Results on 20 compounds are retold here after PubChem BioAssay (NCI).

This is part of a sample that, as a whole, favours compounds with a hit. Of some 83,000 tested, about 20% had one in any assay.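 For each line, cells grew in 96-well plates with the test compound present at a single concentration for 48 hours.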 A number with no mark means an inactive call. Active and inactive are the calls of the source. Rule for the calls: active = growth percent below 10; inactive = the rest.

Test systems include HCT-15 colon; HT29 colon; SNB-75 CNS; SNB-19 CNS; U251 CNS; PC-3 prostate; SK-MEL-5 melanoma; UACC-62 melanoma; LOX IMVI melanoma; SK-MEL-28 melanoma.
What all share (test): NCI-60 one-dose screen, 48 h (100 = growth as untreated, 0 = no growth, -100 = all killed)
Settings in all cases: 10 µM unless noted

Consider `C[C@@H](C[C@H](CCOCc1cccnc1)c1ccccc1)c1cc2ccccc2o1`, for which the growth in the assay with HCT-15 colon is 91.1%; in the assay on HT29 colon, 78.1%; in the assay with SNB-75 CNS, 85.6%; in the assay on SNB-19 CNS it was 94.2%; with U251 CNS, 93.6%; in the assay on PC-3 prostate it was 75.6%. Further, the growth is 98.4% in the assay with SK-MEL-5 melanoma, 81.2% in the assay with UACC-62 melanoma, 95.8% in the assay on LOX IMVI melanoma and 102% in the assay with SK-MEL-28 melanoma.

As for `Cc1csc(NC(=O)c2sc3nc(-c4cccs4)ccc3c2N)n1`, the growth in the assay on HCT-15 colon was 102%; with HT29 colon it was 102%; in the assay on SNB-75 CNS it was 102%; with SNB-19 CNS, 112%; in the assay on U251 CNS, 91.3%; in the assay on PC-3 prostate, 82.6%. Further, the growth is 92.2% in the assay on SK-MEL-5 melanoma, 98.2% in the assay with UACC-62 melanoma, 95.1% with LOX IMVI melanoma and 115% with SK-MEL-28 melanoma.

`CSc1ccc(Cl)c(C(=O)Nc2sccc2C(N)=O)c1`: the growth is 98.8% in the assay on HCT-15 colon; 118% in the assay with HT29 colon; 105% in the assay with SNB-75 CNS; 80.6% with SNB-19 CNS; 94.3% in the assay with U251 CNS; 83.8% in the assay on PC-3 prostate. For the same compound, the growth in the assay on SK-MEL-5 melanoma is 95%; in the assay with UACC-62 melanoma, 81.1%; in the assay with LOX IMVI melanoma, 100%; in the assay with SK-MEL-28 melanoma, 102%.

Regarding `CCCCCOC(=O)c1ccc(NC(=O)CNCC(C)C)cc1`, the growth in the assay with HCT-15 colon is 86.8%; in the assay with HT29 colon, 80.6%; in the assay on SNB-75 CNS, 86.3%; with SNB-19 CNS it was 90.6%; with U251 CNS, 93.1%; with PC-3 prostate, 65.8%. Further, the growth in the assay with SK-MEL-5 melanoma is 95.7%; in the assay on UACC-62 melanoma, 91.6%; with LOX IMVI melanoma it was 94.4%; with SK-MEL-28 melanoma, 105%.

Consider `O=C1c2ccccc2C2(c3ccc(O)cc3)c3ccccc3Oc3cccc1c32` (stereo not given), for which the growth in the assay with HCT-15 colon is 25.9%; in the assay on HT29 colon, 7.07% (active); in the assay on SNB-75 CNS, 42.2%; in the assay on SNB-19 CNS, 35.6%; in the assay on U251 CNS, 15.5%; in the assay on PC-3 prostate, 21.6%. The growth in the assay on SK-MEL-5 melanoma is 16.9%; in the assay with UACC-62 melanoma it was 30.8%; with LOX IMVI melanoma, 28.3%; with SK-MEL-28 melanoma, 51.9%.

For the compound `COc1cc(NC(=O)c2cccc(-c3cc(=O)c4c(O)c(OC)c(OC)cc4o3)c2)cc(OC)c1OC`, the growth with HCT-15 colon is 59.9%; in the assay on HT29 colon, 62.8%; with SNB-75 CNS it was 32.3%; with SNB-19 CNS, 50%; in the assay with U251 CNS, 44.8%; in the assay with PC-3 prostate, 49.8%. The growth with SK-MEL-5 melanoma was 39.2%; in the assay with UACC-62 melanoma, 49.4%; in the assay on LOX IMVI melanoma, 33%; in the assay with SK-MEL-28 melanoma it was 77.4%.

On to `COc1ccc(N=c2nc3sc4cc(Cl)ccc4n3c(N)c2C#N)cc1`, for which the growth was 99.5% in the assay with HCT-15 colon; 36.1% with HT29 colon; 36.9% with SNB-75 CNS; 82% with SNB-19 CNS; 79% in the assay with U251 CNS; 58.5% with PC-3 prostate. Besides, the growth in the assay on SK-MEL-5 melanoma was 14.9%; with UACC-62 melanoma it was 69.3%; in the assay on LOX IMVI melanoma, 83%; in the assay on SK-MEL-28 melanoma it was 45.8%.

On to `Cc1nn(-c2ccccc2)c2c1C(c1ccc([N+](=O)[O-])cc1)C(C#N)=C(N)O2` (stereo not given), for which the growth in the assay with HCT-15 colon is 106%; in the assay with HT29 colon it was 105%; in the assay with SNB-75 CNS, 87.7%; in the assay with SNB-19 CNS, 102%; with U251 CNS it was 110%; in the assay on PC-3 prostate, 102%. Besides, the growth with SK-MEL-5 melanoma was 122%; in the assay on UACC-62 melanoma it was 96.1%; in the assay on LOX IMVI melanoma it was 101%; in the assay on SK-MEL-28 melanoma, 116%.

As for `Nc1nc(I)c2ncn(C3OC(CO)C(O)C3O)c2n1` (stereo not given), the growth with HCT-15 colon is 104%; with HT29 colon, 141%; with SNB-75 CNS, 130%; in the assay with SNB-19 CNS, 102%; in the assay with U251 CNS, 100%; in the assay with PC-3 prostate, 124%. Also, the growth in the assay on SK-MEL-5 melanoma was 102%; in the assay with UACC-62 melanoma, 90.4%; in the assay with LOX IMVI melanoma, 93.5%; in the assay on SK-MEL-28 melanoma, 126%.

Regarding `CCOC(=O)Cc1csc2nc(-c3ccccc3)nn12`, the growth was 113% in the assay with HCT-15 colon; 106% with HT29 colon; 105% in the assay with SNB-75 CNS; 90.2% in the assay with SNB-19 CNS; 106% in the assay with U251 CNS; 101% with PC-3 prostate. Also, the growth in the assay on SK-MEL-5 melanoma was 107%; with UACC-62 melanoma, 98.6%; in the assay on LOX IMVI melanoma, 89%; with SK-MEL-28 melanoma it was 117%.

In the case of `O=S(=O)(Nc1ccsc1-c1nc(-c2ccccc2)no1)c1cc(Cl)cc(Cl)c1`, the growth is 91.9% in the assay on HCT-15 colon; 98.5% in the assay on HT29 colon; 73% in the assay on SNB-75 CNS; 98.8% in the assay with SNB-19 CNS; 97.8% in the assay with U251 CNS; 86.7% with PC-3 prostate. Also, the growth in the assay with SK-MEL-5 melanoma is 93.5%; with UACC-62 melanoma, 83.6%; in the assay with LOX IMVI melanoma, 96.5%; with SK-MEL-28 melanoma, 88.2%.

Turning to `Cn1ccc(Cc2cnc(N)s2)n1`, the growth was 104% in the assay on HCT-15 colon; 97.5% in the assay on HT29 colon; 93.3% in the assay with SNB-75 CNS; 98.9% in the assay on SNB-19 CNS; 97.5% in the assay on U251 CNS; 98.8% in the assay with PC-3 prostate. Besides, the growth with SK-MEL-5 melanoma is 101%; with UACC-62 melanoma it was 100%; in the assay with LOX IMVI melanoma, 103%; in the assay on SK-MEL-28 melanoma, 106%.

On to `CCN(CC)c1ccc(Nc2ccc(CC(=O)c3ccccc3)cc2)cc1`, for which the growth in the assay on HCT-15 colon is 88.7%; with HT29 colon, 75.8%; in the assay on SNB-75 CNS, 91.1%; in the assay with SNB-19 CNS, 80.8%; in the assay with U251 CNS, 56.2%; with PC-3 prostate, 39.9%. The growth with SK-MEL-5 melanoma was 79.9%; in the assay with UACC-62 melanoma, 78.5%; in the assay with LOX IMVI melanoma, 91.3%; in the assay on SK-MEL-28 melanoma, 98.5%.

As for `CCOC(=O)c1c(C)nc2c(c1N)/C(=C/c1cc(OC)c(OC)c(OC)c1)C(=O)N2c1ccc(OC)cc1`, the growth in the assay with HCT-15 colon was 31.3%; in the assay on HT29 colon, 26.2%; in the assay with SNB-75 CNS, 73.9%; with SNB-19 CNS it was 47.9%; with U251 CNS it was 43.6%; in the assay on PC-3 prostate, 50.1%. The growth in the assay with SK-MEL-5 melanoma was 69.5%; in the assay on UACC-62 melanoma, 67.3%; in the assay on LOX IMVI melanoma it was 14.6%; with SK-MEL-28 melanoma, 70.2%.

As for `CCC(=O)OC1=C(C)SC2=NC(c3ccc(Cl)c(Cl)c3)=CC(c3cc(OC)c(OC)c(OC)c3)N21` (stereo not given), the growth with HCT-15 colon was 89.8%; in the assay on HT29 colon, 103%; in the assay with SNB-75 CNS it was 76.9%; with SNB-19 CNS, 94.5%; in the assay with U251 CNS, 95.9%; in the assay with PC-3 prostate it was 91.8%. Also, the growth in the assay with SK-MEL-5 melanoma is 98.7%; in the assay on UACC-62 melanoma, 87.8%; in the assay with LOX IMVI melanoma, 99.6%; in the assay on SK-MEL-28 melanoma it was 104%.

Turning to `O[C@H]1CO[C@H]2[C@@H]1OC[C@@H]2Oc1ccc(Nc2nc(Nc3ccc(F)c(Cl)c3)ncc2F)cc1Cl`, the growth is 90.8% in the assay on HCT-15 colon; 111% in the assay on HT29 colon; 74.7% with SNB-75 CNS; 103% with SNB-19 CNS; 108% in the assay with U251 CNS; 102% in the assay on PC-3 prostate. Further, the growth was -90.5% (active) in the assay on SK-MEL-5 melanoma, 89.4% in the assay on UACC-62 melanoma, 103% in the assay with LOX IMVI melanoma and 99.7% with SK-MEL-28 melanoma.

Regarding `COc1cc(C2CC(=O)Nc3n[nH]c(-c4ccccc4)c32)cc(OC)c1OC` (stereo not given), the growth was 68.4% in the assay on HCT-15 colon; 47.1% with HT29 colon; 47.7% in the assay on SNB-75 CNS; 75.4% in the assay on SNB-19 CNS; 62.9% with U251 CNS; 59.3% in the assay on PC-3 prostate. In addition, the growth in the assay with SK-MEL-5 melanoma is 68%; in the assay on UACC-62 melanoma it was 38%; in the assay on LOX IMVI melanoma, 70.3%; in the assay with SK-MEL-28 melanoma, 66.5%.

In the case of `C=C1C(=O)O[C@H]2[C@H]1CC/C(Cn1cc(CNCCc3c[nH]c4ccc(Cl)cc34)nn1)=C\CC[C@@]1(C)O[C@@H]21`, the growth with HCT-15 colon is 88.6%; in the assay with HT29 colon it was 21.2%; with SNB-75 CNS, 69.6%; in the assay on SNB-19 CNS, 83.7%; in the assay on U251 CNS, 60.2%; in the assay with PC-3 prostate it was 75%. In addition, the growth was 86.6% in the assay with SK-MEL-5 melanoma, 63% in the assay on UACC-62 melanoma, 62% in the assay on LOX IMVI melanoma and 81.5% in the assay with SK-MEL-28 melanoma.

Regarding `NS(=O)(=O)c1cnccc1-n1ccc(=O)c(S(N)(=O)=O)c1`, the growth is 90.8% in the assay with HCT-15 colon; 105% in the assay with HT29 colon; 73.8% in the assay on SNB-75 CNS; 88.1% in the assay on SNB-19 CNS; 96.6% in the assay with U251 CNS; 86.5% in the assay with PC-3 prostate. The growth in the assay on SK-MEL-5 melanoma was 103%; in the assay on UACC-62 melanoma, 96.9%; with LOX IMVI melanoma, 97.1%; in the assay on SK-MEL-28 melanoma, 92.5%.

As to `CCN(CC)CC(=O)Nc1cccc(C(=O)OC(C)C)c1`, the growth in the assay on HCT-15 colon is 93.9%; in the assay on HT29 colon, 81.5%; with SNB-75 CNS, 107%; in the assay on SNB-19 CNS, 106%; in the assay on U251 CNS, 100%; in the assay with PC-3 prostate it was 80.8%. Further, the growth in the assay on SK-MEL-5 melanoma is 107%; with UACC-62 melanoma it was 102%; in the assay on LOX IMVI melanoma it was 96.2%; with SK-MEL-28 melanoma, 102%.
